Bioassay records (PubChem BioAssay)
Compounds with a hit are over-represented: about 9.3% of the library has one in this group of screens.
HCMV inh: qHTS Assay for inhibitors of the human cytomegalovirus (HCMV) | 410,000 tested, 4.5% active | activity change, negative = inhibition, % at 57.5 µM | HFF cells, HCMV-luciferase reporter, 72 h; hits give low values; in the data active = activity change below about -60%; inconclusive = no clear call, values can overlap the other calls; inactive = above about -39%
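Two-dose cell screen: HFF monolayers treated with compounds and infected with luciferase-expressing HCMV at 1 PFU/cell, 72 h at 37C, then lysed for luciferase measurement.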
FMDV antiviral: High Throughput Screening for Foot and Mouth Disease Virus Antivirals. FMDV antiviral cell-based qHTS. Potency, µM (top dose mostly 57.9 µM), without a hit: top-dose activity change, negative = inhibition, most hits filed as inhibitors. 410,000 tested, 1.2% active. AID 1159524, 2015; calls by dose curve; tested in HEK293T cells; also: read-out not given here; potency is read from the fitted curve at half-maximal effect; nearly all actives have a fitted effect of over 45% in size
HCV inhibitor: qHTS Assay for Inhibitors of Hepatitis C Virus (HCV); Huh7.5.1 HCVcc-Cre infection, luciferase reporter, 44 h; Potency, µM (titrated, usually from 41.8 µM), for inactives: at the top dose activity change, negative = inhibition, usual class: inhibitors; 340,000 tested, 3.4% active; also: potency is read from the fitted curve at half-maximal effect
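A cell-based infection assay in which seeded cells (1,000 per well) receive test compound after 4 h, are inoculated with HCVcc-Cre at approximately 0.5 moi, and are incubated 44 h before luminescence detection.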
Sm TGR block: qHTS Assay for the Inhibitors of Schistosoma Mansoni Peroxiredoxins. purified TGR, DTNB reduction, TNB absorbance 405 nm. Potency, µM (series often up to 114 µM), for inactives: at the highest dose activity change, negative = inhibition, actives largely listed as inhibitors. 360,000 tested, 3% active. AID 485364, 2010; also: potency is read from the fitted curve at half-maximal effect; nearly all actives have a fitted effect of over 60% in size
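First, TGR (20 nM dispensed) and NADPH were mixed with compound. Second, a 15 min room-temperature incubation followed. Third, further NADPH and then DTNB were added to start the reaction. Finally, TNB absorbance was monitored kinetically.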
Vaccinia mCherry: qHTS for Stage-Specific Inhibitors of Vaccinia Orthopoxvirus: mCherry Reporter Primary qHTS; 310,000 tested, 0.63% active; Vaccinia virus mCherry reporter infection, fluorescence; Potency, µM (series often up to 36.5 µM), for the others: top-dose activity change, negative = inhibition, hits mostly inhibitors; calls by dose curve; tested in A549 cells; also: potency is read from the fitted curve at half-maximal effect; nearly all actives have a fitted effect of over 35% in size
VACV Venus inh: qHTS for Stage-Specific Inhibitors of Vaccinia Orthopoxvirus: Venus Reporter Primary qHTS; Vaccinia virus Venus reporter expression, fluorescence; Potency, µM (highest dose often 36.5 µM), without a hit: top-dose activity change, negative = inhibition, most hits filed as inhibitors; 330,000 tested, 0.46% active; calls by dose curve; tested in A549 cells; also: potency is read from the fitted curve at half-maximal effect; nearly all actives have a fitted effect of over 30% in size
* hit, by the source's call; [ ] = another dose, or the depositor's remark. Unless noted, calls follow the shape of the dose curve; as a rule, active = well fitted curve in the direction sought with a large enough effect; inconclusive = small, poorly fitted or top-dose-only effect, or another doubt; inactive = no such curve, though single readings can be large; an effect the other way counts as inactive or inconclusive. % is scaled to controls: 0 for no effect and ±100 for the full control effect.

What do the screens show for `COc1ccccc1CNc1nc(-c2ccco2)nn1C(=O)c1ccccc1[N+](=O)[O-]`?
HCMV inh: 50.2; FMDV antiviral: -7.2%; Sm TGR block: 89.1µM*; Vaccinia mCherry: -22.0%; VACV Venus inh: -6.4%

What do the screens show for `CCN(CC)c1cc2c(cc1F)c(=O)c(S(=O)(=O)c1cccc(C)c1)cn2C`?
HCMV inh: -64.1*; FMDV antiviral: 5.0%; Sm TGR block: 17.0%; Vaccinia mCherry: inactive; VACV Venus inh: -13.7%

How did Cc1ccc(S(=O)(=O)N2CCN(C(=O)C3CC(=O)N(c4ccc5c(c4)OCCO5)C3)CC2)cc1 (stereo not drawn) do in these assays?
HCMV inh: inconclusive; FMDV antiviral: 0.0%; HCV inhibitor: 0.1%; Sm TGR block: 6.6%

How did CC(=O)c1cccc(NC(=O)Nc2ccc3c(c2)N(C)C(=O)CS3)c1 do in these assays?
HCMV inh: inconclusive; FMDV antiviral: inconclusive; HCV inhibitor: 3.16µM*; Sm TGR block: 4.5%; Vaccinia mCherry: -25.3%; VACV Venus inh: -20.9%

What do the screens show for `Cc1nc(NCc2cccnc2)c2c3c(sc2n1)CCCC3`?
HCMV inh: 11.5; FMDV antiviral: -14.8%; HCV inhibitor: 7.08µM*; Sm TGR block: 7.6%; Vaccinia mCherry: -12.3%; VACV Venus inh: -9.0%

Results for Nc1cnc(-c2ccccc2)nc1Cl ?
HCMV inh: 4.7; FMDV antiviral: 78.9%; HCV inhibitor: 0.1%; Sm TGR block: -11.7%; Vaccinia mCherry: inactive; VACV Venus inh: -8.7%

Results for Cc1c(NS(=O)(=O)c2cccs2)cccc1-c1nc2cccnc2s1 ?
HCMV inh: -31.6; FMDV antiviral: -20.0%; HCV inhibitor: inconclusive; Sm TGR block: 4.9%

Results for Cn1nc(-c2ccc(C(=O)NC3CCCCC3)cc2)c2ccccc2c1=O ?
HCMV inh: 17.2; FMDV antiviral: inconclusive; HCV inhibitor: -5.5%; Sm TGR block: 0.4%; Vaccinia mCherry: -4.3%; VACV Venus inh: -14.1%

Results for CNc1nc(Cl)c(SC)c(N2CCOCC2)n1 ?
HCMV inh: 29.6; FMDV antiviral: -15.7%; HCV inhibitor: 0.891µM*; Sm TGR block: -0.7%; Vaccinia mCherry: -2.9%; VACV Venus inh: -18.0%

How did O=C(O)c1cccc(-n2c(/C=C/c3ccc([N+](=O)[O-])cc3)nc3ccccc3c2=O)c1 do in these assays?
HCMV inh: -62.2*; FMDV antiviral: -20.0%; HCV inhibitor: 11.6%; Sm TGR block: 3.4%

What do the screens show for `COc1ccc(CNC(=O)C2(CC3CC(c4ccccc4)=NO3)CCN(C(=O)Cc3ccc(F)cc3)CC2)cc1` (stereo not drawn)?
HCMV inh: -14.5; FMDV antiviral: -3.3%; HCV inhibitor: -3.1%[8.37 µM]; Vaccinia mCherry: inactive; VACV Venus inh: -24.0%

How did CCOC(=O)C1=C(c2ccccc2)NC(SC)=C(C#N)C1c1ccco1 (stereo not drawn) do in these assays?
HCMV inh: 36.5; FMDV antiviral: -28.9%; HCV inhibitor: inconclusive; Sm TGR block: 35.5µM*; Vaccinia mCherry: inactive; VACV Venus inh: -12.6%

What do the screens show for `CCOc1ccc(-n2ccc(=O)c(C(=O)Nc3ccc(S(=O)(=O)N4CCOCC4)cc3)n2)cc1`?
HCMV inh: -28.5; FMDV antiviral: 7.4%; HCV inhibitor: 9.7%; Sm TGR block: 7.4%; Vaccinia mCherry: inactive; VACV Venus inh: -2.7%

What do the screens show for `CCN(Cc1nc2cc(Cl)ccc2c(=O)[nH]1)C(=O)c1cccc(OCc2c(C)noc2C)c1`?
HCMV inh: 6.9; FMDV antiviral: inconclusive; HCV inhibitor: -6.4%; Sm TGR block: -21.2%

What do the screens show for `CCN(CC)C(=O)Cn1c(=O)n(Cc2ccc(C(=O)NCc3ccc(C)cc3)cc2)c(=O)c2ccccc21`?
HCMV inh: 13.0; FMDV antiviral: 11.0%; Sm TGR block: 1.2%; Vaccinia mCherry: -3.2%; VACV Venus inh: -4.8%

How did CSc1ccccc1NC(=O)CN1CCN(c2ccccn2)CC1 do in these assays?
HCMV inh: -63.0*; FMDV antiviral: -8.0%; HCV inhibitor: 4.5%; Sm TGR block: 36.0%

Results for CCN(CC)CC(=O)Nc1c(C)cccc1C ?
HCMV inh: -30.8; FMDV antiviral: -14.0%; HCV inhibitor: inconclusive; Vaccinia mCherry: -7.3%; VACV Venus inh: -15.6%

What do the screens show for `Cc1ccc(NC(=O)CSc2nc(C)c(C)c(C)n2)c([N+](=O)[O-])c1`?
HCMV inh: 21.9; FMDV antiviral: -26.2%; HCV inhibitor: -0.7%; Sm TGR block: 0.0%; Vaccinia mCherry: inactive; VACV Venus inh: -5.0%

How did CC(C)OC(=O)CSc1nnc2c(n1)[nH]c1ccc(F)cc12 do in these assays?
HCMV inh: -88.0*; FMDV antiviral: inconclusive; HCV inhibitor: -26.0%; Sm TGR block: -6.6%

What do the screens show for `COc1ccc(-c2noc(N3CCC(C(=O)N4CCN(c5ccccn5)CC4)CC3)n2)cc1`?
HCMV inh: -82.7*; FMDV antiviral: 12.6µM*; HCV inhibitor: 4.47µM*; Sm TGR block: 15.1%

Results for Cc1ccc(C)c(N2CCN(C(=O)c3ccc(CSc4nc5ccncc5[nH]4)cc3)CC2)c1 ?
HCMV inh: inconclusive; FMDV antiviral: 17.8µM*; HCV inhibitor: inconclusive; Sm TGR block: -9.5%; Vaccinia mCherry: -15.3%; VACV Venus inh: -19.8%

How did C=C1C(=O)O[C@H]2C[C@@H](C)[C@@H]3C=CC(=O)[C@@]3(C)C[C@H]12 do in these assays?
HCMV inh: -99.1*; FMDV antiviral: 25.1µM*; HCV inhibitor: -51.4%; Sm TGR block: 35.5µM*; Vaccinia mCherry: inconclusive; VACV Venus inh: inconclusive

What do the screens show for `COc1ccc([C@H]2C[C@H](O)[C@@H](n3cc(COC(=O)c4ccccc4)nn3)CN2Cc2cccs2)cc1`?
HCMV inh: 2.7; FMDV antiviral: -5.0%; Vaccinia mCherry: -7.9%; VACV Venus inh: -10.7%

What do the screens show for `CSc1ncccc1C(=O)N(C)CC(=O)Nc1cccc(F)c1`?
HCMV inh: 44.9; FMDV antiviral: -11.5%; HCV inhibitor: -1.2%; Sm TGR block: -12.1%; Vaccinia mCherry: inactive; VACV Venus inh: -4.0%

How did Cc1cc(/C([O-])=C(/C(=S)Nc2ccccc2)[n+]2ccccc2)c(C)n1-c1ccccc1 do in these assays?
HCMV inh: -23.6; FMDV antiviral: inconclusive; HCV inhibitor: -20.1%; Sm TGR block: -21.6%; Vaccinia mCherry: -28.7%; VACV Venus inh: -12.5%

Results for Nc1ccc(O)cc1C(=O)OCC(=O)c1ccc(C2CCCCC2)cc1 ?
HCMV inh: -95.3*; FMDV antiviral: inconclusive; HCV inhibitor: inconclusive; Sm TGR block: -3.7%; Vaccinia mCherry: inconclusive; VACV Venus inh: -23.0%

How did COc1ccc(S(N)(=O)=O)cc1C(=O)OCC(=O)N1c2ccccc2NC(=O)C1(C)C do in these assays?
HCMV inh: -13.3; FMDV antiviral: 1.3%; HCV inhibitor: -4.3%; Vaccinia mCherry: inactive; VACV Venus inh: -2.3%
